A selection: hits, their analogues and other compounds. The true share with any hit is near 1.4%.
AmpC inh no detg = qHTS Inhibitors of AmpC Beta-Lactamase (assay without detergent); P00811; AmpC nitrocefin hydrolysis, absorbance 480 nm, 0.0001% Triton; Potency, µM (series often up to 57.1 µM), inactives show at the top dose activity change, negative = inhibition, most hits filed as inhibitors; 0.52% of 330,000 active; AID 485341, 2010;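 further: plate controls were no compound for no effect and no enzyme for full effect; nearly all actives have a fitted effect of over 20% in size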
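AmpC (5.3 nM in the dispensed reagent) in 20 mM phosphate pH 7.0 with 0.01% (detergent screen) or 0.0001% Triton X-100 was preincubated with compounds for 15 min at room temperature. Nitrocefin was then added from an 800 uM solution, and hydrolysis was followed at 480 nm.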
FBPA Giardia inh = qHTS Assay for Inhibitors of Fructose-1,6-bisphosphate Aldolase from Giardia Lamblia; purified Giardia FBPA; Potency, µM (highest dose often 59.6 µM), for inactives: top-dose activity, negative = inhibition, hits mostly inhibitors; 0.71% of 290,000 active; AID 2451, 2010; further: on the % scale 0 is the no-effect control and ±100 the full control effect; nearly all actives have a fitted effect of over 55% in size
Target sequence (A8B2U2 whole entry, looked up): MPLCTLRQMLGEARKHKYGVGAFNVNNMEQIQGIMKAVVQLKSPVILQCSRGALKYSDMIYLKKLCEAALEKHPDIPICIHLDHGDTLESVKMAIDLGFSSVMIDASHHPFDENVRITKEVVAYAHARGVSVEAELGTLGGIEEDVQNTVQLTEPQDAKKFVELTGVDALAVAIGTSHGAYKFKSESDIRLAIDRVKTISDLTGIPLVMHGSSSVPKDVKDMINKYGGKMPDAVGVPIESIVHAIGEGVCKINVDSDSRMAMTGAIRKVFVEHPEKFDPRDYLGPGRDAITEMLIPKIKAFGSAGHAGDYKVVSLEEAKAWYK
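Giardia FBPA (40 nM reagent) was preincubated 10 min at RT with compound (up to 57.5 uM final), then substrate plus GAPDH/TPI/NAD/arsenate coupling system with diaphorase/resazurin was added; resorufin fluorescence (525/598 nm) was read after 20 min.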
SARS PLpro yeast = qHTS of Yeast-based Assay for SARS-CoV PLP | S. cerevisiae expressing SARS-CoV PLpro, growth rescue | Potency, µM (highest dose often 32.9 µM), inactives show top-dose activity, positive = growth rescue, most hits filed as activators | 0.19% of 330,000 active | AID 485353, 2010; calls by dose curve; further: 0% is about no effect; nearly all actives have a fitted effect of over 55% in size
NS1 inh = qHTS Assay for Inhibitors of Influenza NS1 Protein Function; Potency, µM (highest dose often 46.1 µM), for the others: at the highest dose activity, positive = more growth; 0.4% of 270,000 active; calls by dose curve; further: actives are rising curves; nearly all actives have a fitted effect of over 50% in size
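S. cerevisiae expressing influenza A NS1, grown in glucose, washed, then diluted 1:100 into pH 6.0 -URA galactose medium with 23 nl compound. Growth recovery read as OD600; NS1-free strain serves as control.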
AmpC detergent = qHTS Inhibitors of AmpC Beta-Lactamase (assay with detergent); Potency, µM (titrated, usually from 114 µM), inactives show at the top dose activity change, negative = inhibition, hits mostly inhibitors; 0.041% of 370,000 active; AID 485294, 2010; P00811; AmpC hydrolysis of nitrocefin, absorbance 480 nm, 0.01% Triton;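 further: 0% = no-compound wells and -100% = no-enzyme wells; nearly all actives have a fitted effect of over 25% in size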
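AmpC (5.3 nM in the dispensed reagent) in 20 mM phosphate pH 7.0 with 0.01% (detergent screen) or 0.0001% Triton X-100 was preincubated with compounds for 15 min at room temperature. Nitrocefin was then added from an 800 uM solution, and hydrolysis was followed at 480 nm.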
An asterisk follows results filed as active; ? = inconclusive; nt = no result shown; ! = a repeat was not active. Unless noted, the call rests on the fitted dose curve; in most records, active means well fitted curve in the direction sought with a large enough effect; inconclusive means small, poorly fitted or top-dose-only effect, or another doubt; inactive means no such curve, though single readings can be large; an effect the other way counts as inactive or inconclusive. Potency means the concentration at half of the fitted maximal effect.

SMILES	AmpC inh no detg	FBPA Giardia inh	SARS PLpro yeast	NS1 inh	AmpC detergent
COc1ccccc1NC(=O)CCc1nnc2ccc(NCc3ccco3)nn12	37%	nt	1%	7%	-7%
COC(=O)C1(C(=O)OC)NOC2C(=O)N(c3ccc(Cl)cc3Cl)C(=O)C21 (stereo not given)	4.5µM*	6%	1%	23%	5%
COc1ccc(-c2cc(C(=O)Nc3cccc(S(=O)(=O)NCc4ccco4)c3)c3ccccc3n2)cc1OC	2µM*	-7%	1%	21%	-4%
COc1ccc(C)cc1NC(=O)NNC(=O)c1cc2ccccc2cc1O	6.3µM*	4%	5%	10%	0%
COc1cc(NC(=O)c2cc3ccccc3cc2O)c(OC)cc1Cl	3.5µM*	-14%	-2%	-43%	-5%
NNC(=O)c1cccc(S(=O)(=O)Nc2cccc(C(F)(F)F)c2)c1	-22%	7%	0%	3%	4%
CC1COC2=C1C(=O)C(=O)c1c2ccc2c1CCCC2(C)C (stereo not given)	nt	1.6µM*	nt	nt	nt
COCc1cc(C)nc(SCC[N+](C)(C)CC(=O)Nc2cccc(C)c2)c1C#N	104%	1%	-6%	nt	?
CC[C@H](C)[C@H](NC(=O)[C@H](Cc1ccc(O)cc1)NC(=O)CNC(=O)[C@@H]1CCCN1C(=O)[C@H](CC(=O)O)NC(=O)[C@@H](N)CS)C(=O)NCC(=O)N[C@@H](CO)C(=O)N[C@@H](CCCN=C(N)N)C(N)=O	nt	-1%	nt	nt	nt
Cc1ccccc1N1CC(C(=O)Nc2nnc(SCC(=O)Nc3nccs3)s2)CC1=O (stereo not given)	28µM*	5%	-16%	23%	6%
CCC(=O)NC(/C=C/c1ccccc1)c1cc([N+](=O)[O-])c2cccnc2c1O (stereo not given)	-53%	?	2.2µM*	-1%	3%
CCCN(CCC)C(=O)Cn1c(=O)n(CCCC(=O)NCc2ccco2)c(=O)c2sccc21	5%	11%	-2%	nt	-6%
COc1nc(N)c(S(=O)(=O)c2ccccc2C)cc1C#N	0.16µM*	10%	-1%	-3%	6%
CC(=O)Nc1ccc(S(=O)(=O)NC2=C(N3CCN(C)CC3)C(=O)c3ccccc3C2=O)cc1	-32%	0.71µM*	-1%	7%	2%
C[C@]12c3[nH]c4cc(-c5ccco5)ccc4c3CCN1C(=O)[C@@H](CC(=O)NCCc1ccccn1)C[C@@H]2C(=O)N1CCCCC1	165%	nt	4%	nt	nt
Cc1[nH]c2ccccc2c1/C=N/NC(=O)c1cccc(S(=O)(=O)Nc2cccc(C(F)(F)F)c2)c1	4.5µM*	?	1%	7%	-7%
Cc1ccc(-c2nc(CS(=O)(=O)CC(=O)N3CCCCCC3)c(C)o2)cc1	6.3µM*	3%	7%	-4%	-12%
CCOc1cc(C2C(C#N)=C(N)Oc3c2c(=O)oc2ccccc32)ccc1OC(=O)c1cccs1 (stereo not given)	16µM*	6%	3%	-12%	?
CC(NC(=O)c1cc(Br)cs1)C1CCCO1 (stereo not given)	-15%	4%	7%	-11%	?
CC(=O)c1cccc(NS(=O)(=O)c2ccc3[nH]c4c(c3c2)CCCCCC4)c1	nt	nt	nt	nt	16%
CCc1ccc(NC(=O)[C@@H](NC(=O)[C@@H]2Cc3ccccc3CN2)C(C)CC)cc1 (stereo not given in full)	14%	?	-5%	14%	3%
O=C(CCCn1c(=S)[nH]c2ccc(Br)cc2c1=O)NCC1CCCO1 (stereo not given)	-11%	?	?	1.8µM*	-1%
Cc1nc(-c2coc3c(O)c(O)ccc3c2=O)cs1	nt	14µM*	nt	nt	nt
Cc1ccccc1C(=O)Nc1nnc(-c2ccncc2)o1	-10%	7%	-1%	-2%	-1%
Cc1ccc(-c2nc(CS(=O)(=O)CC(=O)N3CCN(c4ccccc4)CC3)c(C)o2)cc1	nt	nt	nt	nt	21%
SMILES	AmpC inh no detg	FBPA Giardia inh	SARS PLpro yeast	NS1 inh	AmpC detergent
O=C1c2cccc([N+](=O)[O-])c2C(=O)N1CCO	-10%	6%	-1%	nt	2%
CCn1c(=O)c(C(=O)CN(C)Cc2ccc(F)cc2)c(N)n(Cc2ccccc2)c1=O	22%	3%	1%	nt	9%
CCOC(=O)C(CC)Sc1nc2c(cnn2-c2ccccc2)c(=O)[nH]1 (stereo not given)	-16%	-3%	2%	2%	?
CCOC(=O)c1c(NC(=O)CSc2nnc(-c3c[nH]c4ccccc34)n2C)sc2c1CCCC2	3.5µM*	-5%	-13%	-5%	-4%
CCN1CCN(C2=C(NS(=O)(=O)c3ccc(NC(C)=O)cc3)C(=O)c3ccccc3C2=O)CC1	-23%	nt	-2%	-10%	2%
CCN(CC)c1ccc(NC(=O)COc2ccc(C#N)cc2)cc1S(=O)(=O)Nc1ccc(OC)cc1	5µM*	-1%	14%	?	-1%
CN(Cc1cccnc1)C(=O)CNC(=O)c1ccc(Cl)cc1Cl	-18%	2%	3%	3%	2%
Cc1ccc(/C=C/C2=Cc3c(sc(NC(=O)CSc4n[nH]c(N)n4)c3C#N)C(C)(C)C2)o1	13µM*	-18%	12%	18%	-7%
CCCC(c1nnnn1CS(=O)(=O)c1ccc(C)cc1)N1CCN(C2CCCC2)CC1 (stereo not given)	27%	?	-1%	10%	3%
CCOC(=O)c1c(-c2ccc(-c3ccccc3)cc2)csc1NC(=O)CCN1CCOCC1	71%	0%	-88%	-24%	-1%
NC(=O)C1CCN(C(=S)c2ccc(-c3ccc(Br)cc3)o2)CC1	-45%	3.5µM*	1%	nt	-4%
CCCCNC(=O)c1ccccc1Cl	-9%	4%	-5%	7%	-25%
Cc1csc(SCC(=O)Nc2ccccc2C)n1	-9%	nt	-8%	nt	-13%
CCN(CCn1cccn1)C(=O)c1ccc2nc(Cc3ccc(OC)cc3)oc2c1	3%	14%	-4%	-2%	-1%
O=c1[nH][nH]c2c(N=Cc3ccccc3O)ccc(F)c12	-45%	6.3µM*	-1%	6%	?
COc1ccc(CNc2cc(C)ccc2C)c(OC)c1OC	25%	6%	-3%	-7%	0%
Cc1coc2c1C(=O)C(=O)c1c-2ccc2c1CCCC2(C)C	10µM*	18µM*!	-4%	-21%	-1%
CC(NC(=O)C1CCCN(S(=O)(=O)c2cccs2)C1)c1ccccc1 (stereo not given)	3.2µM*	19%	-2%	-9%	-3%
COc1ccc(N/C=C2\CCc3ccccc3C2=O)cc1	-37%	11µM*	-4%	-35%	-2%
CC(C)c1cc2c(c(O)c1O)[C@@]13CCCC(C)(C)C1CC2OC3=O (stereo not given in full)	-46%	5µM*	-5%	19%	?

Assay outcomes as filed in PubChem BioAssay.
